These results are taken from PubChem BioAssay (EPA / NIEHS).

The nature of assay [1]: CCTE_Deisenroth_5AR_NBTE_donor: CCTE's 5alpha-reductase NanoBRET Target Engagement Assay […], Deisenroth Lab (AID 2284319). Conditions: actives raise or lower the signal. An outline of the steps:
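HEK293T cells transiently expressing SRD5A2-NanoLuc, exposed 5 h to chemicals (8 points, 10 nM - 29.9 uM), with testosterone tracer for the final 2 h. Donor luminescence at 460 nm read after Nano-Glo substrate plus extracellular NanoLuc inhibitor; bidirectional fit versus DMSO.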
Background: In BRET a luciferase serves as donor, and the signal depends on an acceptor being close.

Assay [2] in a line: CCTE_Deisenroth_5AR_NBTE_acceptor: CCTE's 5alpha-reductase NanoBRET Target Engagement Assay - Autofluorescence Screen, Deisenroth Lab (AID 2284321).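 Further: compound fluorescence in the acceptor channel under 460 nm excitation flags autofluorescence artifacts.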 Conditions: actives raise or lower the signal. An outline of the steps: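 Autofluorescence check: ToxCast chemicals, nominal 100 uM, excitation 460 nm, n=3 runs. Acceptor fluorescence endpoint, bidirectional fit relative to DMSO. Parent assay in HEK293T, 5 h post-dose.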

Assay [3] concerns SRD5A2 (gene 6716). Briefly: CCTE_Deisenroth_5AR_NBTE_ratio: CCTE's 5alpha-reductase NanoBRET Target Engagement Assay - Ratio, Deisenroth Lab (AID 2284322). As to conditions: actives raise or lower the signal. In short, it runs like this:
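HEK293T transiently expressing SRD5A2-NanoLuc; cells exposed to chemical (8-point, 10 nM - 29.9 uM) for 5 h total, testosterone tracer added for final 2 h. NanoBRET acceptor/donor ratio (650/460 nm), bidirectional fit vs DMSO.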

The test system of assay [4] is IYD (gene 389434). Put plainly: CCTE_GLTED_hIYD: CCTE's human Iodotyrosine Deiodinase (xIYD) Inhibition Assay, Great Lakes Toxicology and Ecology Division (GLTED) Lab (AID 2284317; active means hit-call score of the fitted dose curve at least 0.9, where 1 is the maximum;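 further: cell-free human IYD enzyme made in baculovirus insect cells; iodide freed from monoiodotyrosine measured by cerium arsenite color change at 420 nm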). An outline of the steps:
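Absorbance change at 420 nm from the iodide-catalysed cerium-arsenic reaction reports free iodide released by human IYD from monoiodotyrosine. Enzyme, substrate and chemical are incubated 3 h; loss of signal is fitted relative to DMSO baseline.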

Read-out in assay [5]: CD69, CD69 (gene 969)
Briefly: BSK_LPS_CD69: BioMAP Diversity Plus: LPS Assay for CD69 Biomarker Activity (AID 2284303). Conditions: primary human HUVEC with PBMC. In short, it runs like this:
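Human umbilical vein endothelial cells co-cultured with PBMC under LPS stimulation, chemical exposure 24 h; cell-surface CD69 measured by ELISA and fitted in the positive direction versus DMSO.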

Assay [6] relates to TTR (gene 7276). Put plainly: CCTE_GLTED_hTTR_0.5uM: CCTE's human Transthyretin (hTTR) Inhibition Assay, with 0.5uM TTR, Great Lakes Toxicology and Ecology Division (GLTED) Lab (AID 2284320). In short, it runs like this: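 Cell-free displacement assay in which human TTR at 0.5 uM was incubated with test chemical for 2 h. Displacement of the ANSA probe was read by fluorescence at 380 nm excitation/475 nm emission. Loss of signal was fitted in the positive direction versus DMSO.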

Assay [7] in a line: IUF_NPC2a_radial_glia_migration_72hr: Leibniz Research Institute for Environmental Medicine (IUF) 72-hour Neural Progenitor Cell Migration Assay for Radial Glia Migration (NPC2a) (AID 2284299). In short, it runs like this: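 Primary hNPC spheres, fetal brain GW 16-19, on PDL/laminin; DMEM/F12 3:1 + 1% N2. Compound dosed day 0, 7 conc. + SC, half-medium refresh day 3. 72 h brightfield, migration distance core-to-front (um), 4 directions averaged.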

Assay [8] can be described thus: IUF_NPC2b_neuronal_migration_120hr: Leibniz Research Institute for Environmental Medicine (IUF) 120-hour Neural Progenitor Cell Migration Assay for Neuron Migration (NPC2b) (AID 2284300). In short, it runs like this:
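hNPC spheres, PDL/laminin, DMEM:F12 3:1 + 1% N2, 37C/5% CO2; 7 concentrations + solvent control (DMSO ≤0.1%), 5 d exposure, half-feed day 3. Fix 120 h, TUBB3 ICC, HCI: mean neuron migration distance ÷ glia distance.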

A short description of assay [9]: IUF_NPC3_neuronal_differentiation_120hr: Leibniz Research Institute for Environmental Medicine (IUF) 120-hour Neuronal Differentiation Assay (NPC3) (AID 2284301). In short, it runs like this:
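Human fetal (GW 16-19) neural progenitor spheres (0.3 mm) plated on poly-D-lysine/laminin in N2 differentiation medium, exposed 120 h at 37C with half-medium renewal day 3; 7 concentrations. TUBB3+ cells as % of Hoechst nuclei, CNN-identified; DMSO baseline.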

Assay [10] in a line: IUF_NPC4_neurite_length_120hr: Leibniz Research Institute for Environmental Medicine (IUF) 120-hour Neuronal Morphology Assay for Neurite Length (NPC4) (AID 2284302). In short, it runs like this: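 Human fetal neural progenitor spheres (0.3 mm) plated on poly-D-lysine/laminin in N2 differentiation medium, exposed from day 0 for 120 h with half-medium refresh at day 3, 37C. Mean neurite length (um) of TUBB3-positive neurons from skeletonized immunostaining images; DMSO ≤0.1%.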

Assay [11] can be described thus: IUF_NPC5_oligodendrocyte_differentiation_120hr: Leibniz Research Institute for Environmental Medicine (IUF) 120-hour Oligodendrocyte Differentiation Assay (NPC5) (AID 2284304; active means hit-call score of the fitted dose curve at least 0.9, where 1 is the maximum;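 further: primary human fetal neural progenitor spheres plated to migrate and differentiate; share of O4-positive cells among Hoechst nuclei found by CNN image analysis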). An outline of the steps: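 hNPC spheres, fetal cortex GW 16-19; PDL/laminin, DMEM:F12 3:1 + 1% N2, 37C/5% CO2; 7 concentrations + solvent control, 5 d exposure, half-change day 3. Readout: %O4+ of Hoechst+ nuclei in migration area, CNN classification; DMSO baseline.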

Assay [12] in a line: IUF_NPC4_neurite_area_120hr: Leibniz Research Institute for Environmental Medicine (IUF) 120-hour Neuronal Morphology Assay for Neurite Area (NPC4) (AID 2284305; active means hit-call score of the fitted dose curve at least 0.9, where 1 is the maximum). An outline of the steps: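 Human fetal neural progenitor spheres (0.3 mm) plated on poly-D-lysine/laminin in N2 differentiation medium, exposed 120 h (7 concentrations, DMSO ≤0.1%, half-medium refresh day 3). Fixed, TUBB3 immunostained; mean neurite area per neuron by Omnisphero skeletonization.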

Assay [13] in a line: IUF_NPC2-5_cytotoxicity_72hr: Cytotoxicity Assessment at 72 hours in the Leibniz Research Institute for Environmental Medicine (IUF) Neural Progenitor Cell Migration and Differentiation Assay for Cytotoxicity (NPC2-5) (AID 2284306; active means hit-call score of the fitted dose curve at least 0.9, where 1 is the maximum;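 further: LDH release into supernatant measured by resorufin fluorescence marking membrane damage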). In short, it runs like this:
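Human fetal primary neural progenitor spheres (0.3 mm) plated on poly-D-lysine/laminin in N2 differentiation medium, exposed from day 0 at 37C. LDH-dependent resazurin-to-resorufin fluorescence in supernatant at 72 h; 7 concentrations, DMSO at most 0.1%.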

Assay [14] is described as follows: IUF_NPC2-5_cytotoxicity_120hr: Cytotoxicity Assessment at 120 hours in the Leibniz Research Institute for Environmental Medicine (IUF) Neural Progenitor Cell Migration and Differentiation Assay (NPC2-5) (AID 2284307; active means hit-call score of the fitted dose curve at least 0.9, where 1 is the maximum). In short, it runs like this:
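hNPC spheres on PDL/laminin, N2 medium, 37C; 7 concs + solvent control, DMSO ≤0.1%; 5-day exposure, half medium changed day 3. LDH in supernatant at 120 h, resazurin→resorufin fluorescence, gain-of-signal.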

The nature of assay [15]: IUF_NPC2-5_cell_number_120hr: Cell Number Assessment at 120 hours in the Leibniz Research Institute for Environmental Medicine (IUF) Neural Progenitor Cell Migration and Differentiation Assay (NPC2-5) (AID 2284308).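 Further: count of Hoechst-stained nuclei in migration zone around plated human neural progenitor spheres.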 In short, it runs like this:
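Hoechst-stained nuclei within the migration area were counted by automated high content imaging after 120 h. Single hNPC spheres differentiated on poly-D-lysine/laminin in DMEM/F12 (3:1) with 1% N2, compound present throughout, DMSO ≤0.1%.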

Assay [16] is described as follows: IUF_NPC2-5_viability_120hr: Viability Assessment at 120 hours in the Leibniz Research Institute for Environmental Medicine (IUF) Neural Progenitor Cell Migration and Differentiation Assay (NPC2-5) (AID 2284312). In short, it runs like this: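 Human fetal neural progenitor spheres (0.3 mm) plated on poly-D-lysine/laminin in N2 differentiation medium, exposed 120 h with half-medium refresh at day 3. Viability by alamar blue resazurin fluorescence; 7 concentrations, DMSO max 0.1%.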

Assay [17] is described as follows: CCTE_Mundy_HCI_iCellGluta_NOG_NeuriteLength: CCTE's Neurite Outgrowth Assay in iCellGluta cells for Neurite Length, Mundy Lab (AID 2284318; active means hit-call score of the fitted dose curve at least 0.9, where 1 is the maximum). An outline of the steps: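 Automated high-content imaging of betaIII-tubulin (Alexa Fluor-488) and Hoechst-stained cells gave neurite length, normalized to the DMSO baseline.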
Assay [18] can be described thus: VALA_TUBHUV_Agonist_CellCount: Viability Assessment in the VALA Sciences human Umbilical Vein Endothelial Tubule Formation (TUBHUV) Agonism Assay (AID 2284309; active means hit-call score of the fitted dose curve at least 0.9, where 1 is the maximum). In short, it runs like this:
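HUVEC co-cultured 1:3 with HDF for 3 days in 10 ng/ml VEGF, then compounds added in VEGF medium for a further 3 days (72 h). Nuclear-stain/CD31 imaging cell count. Positive-direction fit versus 0.1% DMSO vehicle.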

The nature of assay [19]: VALA_TUBIPS_Antagonist_TubuleLength: VALA Sciences human iPS-derived Endothelial Tubule Formation (TUBIPS) Antagonist Assay (AID 2284313; active means hit-call score of the fitted dose curve at least 0.9, where 1 is the maximum). In short, it runs like this: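 Cells grown 3 days with 10 ng/ml VEGF, then exposed to compounds in VEGF medium for another 3 days. After fixation, nuclear stain and CD31 immunofluorescence imaging gave mean total tubule length against 0.1% DMSO; suramin (100 uM) inhibition control.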

Assay [20] can be described thus: VALA_TUBHUV_Antagonist_TubuleLength: VALA Sciences human Umbilical Vein Endothelial Tubule Formation (TUBHUV) Antagonism Assay (AID 2284325; active means hit-call score of the fitted dose curve at least 0.9, where 1 is the maximum). An outline of the steps: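 HUVEC–HDF co-culture (1:3) pre-grown 3 days with 10 ng/ml VEGF, then 3 days with compound plus VEGF. Fixed, nuclear and CD31 stained; total tubule length by imaging versus 0.1% DMSO; suramin 100 uM positive control.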

Several values for one entry are separate records, joined by “and”; a condition that tells them apart may be missing. Identical values can stand only once. Results filed as inconclusive are left out. Activity calls are given as the source filed them. How the source made its calls, unless noted: active means hit-call score of the fitted dose curve at least 0.9, where 1 is the maximum; inactive means score below 0.9.

The term AC50 denotes the midpoint of the concentration-response curve, whichever way the signal moves. On to `Cc1cc(-c2ccc(N)c(C)c2)ccc1N`, for which the result in assay [1] and in [2] was inactive. Moreover, the AC50 in [3] was 50 µM (active).
As to `CC#Cc1cc(C)nc(Nc2ccccc2)n1`, the compound was classed as inactive in assay [4].
As to `O=C(O)C(F)(F)C(F)(F)C(F)(F)C(F)(F)C(F)(F)C(F)(F)C(F)(F)C(F)(F)C(F)(F)F`, the AC50 in assay [5] is 49.1 µM (active) and 45.4 µM (active); in assay [4], 95.5 µM (active) and 50.9 µM (active); in assay [6], 0.721 µM (active).
Take `ClC(Cl)=C(c1ccc(Cl)cc1)c1ccc(Cl)cc1`: the outcome in [1], in assay [2] and in assay [3] was inactive.
With `O=C(O)C(F)(F)C(F)(F)C(F)(F)C(F)(F)C(F)(F)C(F)(F)C(F)(F)C(F)(F)F`, the AC50 in [5] was 41.8 µM (active) and 30 µM (active); in assay [4] it was 91.2 µM (active); in assay [6], 0.435 µM (active).
On to `O=C(O)C(F)(F)C(F)(F)C(F)(F)C(F)(F)C(F)(F)F`, for which, in assay [5], the outcome was inactive. Also, the AC50 in assay [6] is 1.46 µM (active).
Regarding `C=CC(N)=O`, the result in [7], in [8], in assay [9], in [10], in [11] and in assay [12] was inactive. The compound was classed as inactive in assay [13], in assay [14], in [15] and in [16].
Consider `NS(=O)(=O)C(F)(F)C(F)(F)C(F)(F)C(F)(F)C(F)(F)C(F)(F)C(F)(F)C(F)(F)F`, for which the AC50 in assay [5] was 38.4 µM (active) and 24.5 µM (active); in assay [4], 46.1 µM (active); in assay [6] it was 0.807 µM (active). In [17], the outcome was inactive.
For the compound `COc1ccc(O)c(C(C)(C)C)c1`, the outcome in [5] and in [17] was inactive.
Consider `CCOP(=S)(OCC)SCSC(C)(C)C`, for which the compound was classed as inactive in [7], in assay [8], in [9], in [10], in assay [12] and in assay [13]. The compound was called inactive in [14], in [15], in assay [16] and in assay [17].
Turning to `CCCCCCCCCC[N+](C)(C)CCCCCCCCCC`, the AC50 was 63.9 µM (active) in [4], 5.89 µM (active) in assay [1], 4.7 µM (active) in assay [2] and 10.3 µM (active) in assay [3].
On to `Oc1ccc(C(c2ccc(O)cc2)(C(F)(F)F)C(F)(F)F)cc1`, for which the AC50 in assay [18] is 65.5 µM (active). In addition, the call in [19] and in assay [20] was inactive.
